What follows are molecules tested against Solute carrier family 2, facilitated glucose transporter member 1 (Homo sapiens) (UniProt P11166) (assay: ST_JUDE_LEISH: Cytotoxicity at 2uM final concentration against transgenic Leishmania Mexicana promastigotes LmGLUT1 that are glucose transport deficient and complemented with the human glucose transporter GLUT1. Activity is measured by DNA content using SYBR green in vitro).
Assay type: functional

Sequence of Solute carrier family 2, facilitated glucose transporter member 1 (Homo sapiens) (P11166 whole entry): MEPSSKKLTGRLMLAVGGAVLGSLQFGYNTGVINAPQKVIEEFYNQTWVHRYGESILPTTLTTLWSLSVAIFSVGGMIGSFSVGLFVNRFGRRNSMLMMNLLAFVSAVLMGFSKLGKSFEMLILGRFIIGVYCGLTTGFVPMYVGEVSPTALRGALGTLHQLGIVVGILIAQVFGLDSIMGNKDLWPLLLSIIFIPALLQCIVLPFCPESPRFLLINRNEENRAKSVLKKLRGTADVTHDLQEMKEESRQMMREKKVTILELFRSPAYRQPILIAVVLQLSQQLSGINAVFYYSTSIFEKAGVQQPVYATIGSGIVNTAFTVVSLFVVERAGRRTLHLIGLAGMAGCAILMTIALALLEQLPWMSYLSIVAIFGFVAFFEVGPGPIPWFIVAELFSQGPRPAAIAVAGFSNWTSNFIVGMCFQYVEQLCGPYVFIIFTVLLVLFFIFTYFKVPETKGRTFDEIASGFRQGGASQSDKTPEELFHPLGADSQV

Row | SMILES | inhibition
1 | CCCCCCCCNCc1c(O)ccc2ccccc12 | 3.46%
2 | CCCCCCCc1c(C)nc2cccc(OC)c2c1O | 47.3%
3 | N#CCCN1CCN(Cc2cccc(-c3ccc(-c4nc5cc(C(F)(F)F)ccc5[nH]4)cc3)c2)CC1 | 3.02%
4 | O=C(Nc1ccc2c(c1)CCC2)c1ccc(N2CCN(c3ccncc3)CC2)cc1 | 68.7%
5 | CNc1nc(N/N=C/c2cc([N+](=O)[O-])c(Cl)cc2Cl)nc(Nc2cccc(C(F)(F)F)c2)n1 | 4.8%
6 | O=[N+]([O-])c1ccc(Nc2nc(NCc3ccccc3)nc(N/N=C/c3ccccc3[N+](=O)[O-])n2)cc1 | 2.21%
7 | Cc1cccc2nc(-c3ccc(-c4cccc(NC(=O)C(C)CN(C)C)c4)cc3)[nH]c12 (stereo unspecified) | 8.52%
8 | Cc1ccc2nc3sc(C(=O)NCCCN4CCC(N5CCCCC5)CC4)cc3cc2c1 | -0.92%
9 | O=C(NCCN1CCCC1)c1cccc(Nc2nccc(Nc3ccc(Oc4ccccc4)cc3)n2)c1 | 2.86%
10 | Cc1cccc2nc(-c3cccc(-c4cccc(NC(=O)Nc5cccc(C#N)c5)c4)c3)[nH]c12 | 11.2%
11 | CNC(=O)c1ccccc1Nc1nc(Nc2ccc(N3CCN(C)CC3)nc2)ncc1C | 12%
12 | Cc1[nH]c(C)c(-c2ccc(OCCCc3ccccn3)cc2)c(=O)c1Br | 8.98%
13 | Cc1cnc(C(=O)Nc2cccc(-c3cccc(-c4nc5cc(F)ccc5[nH]4)c3)c2)cn1 | 8.32%
14 | Cc1[nH]c(C)c(-c2ccc(-c3cccc(OC(F)(F)F)c3)nc2)c(=O)c1Cl | -1.57%
15 | COc1ccc(NC(=O)NC2CCN(c3ccnc4cc(Cl)ccc34)C2)cc1 (stereo unspecified) | 4.89%
16 | C=CCOC(=O)N1CCC(CNCc2cccc(-c3cccc(-c4nc5cc(F)ccc5[nH]4)c3)c2)C1 (stereo unspecified) | 1.39%
17 | O=C(Nc1ccc2c(c1)CCN(C1CCC1)CC2)c1cn(-c2ccccc2)nc1-c1ccccc1 | 5.38%
18 | Cc1ccc(Nc2ccnc3ccc(C(F)(F)F)cc23)cc1O | 4.92%
19 | Clc1ccc(Nc2nc(NCc3ccccc3)nc(N/N=C/c3ccccn3)n2)cc1 | 83.7%
20 | CCC(C)CN1CCN(c2ccc(NC(=O)c3cccs3)cc2)C(C)C1 (stereo unspecified) | 8.34%
21 | C=C(C)COc1ccc(-c2n[nH]c(C(F)(F)F)c2-c2ccccc2OC)c(O)c1 | 8.67%
22 | Nc1c2c(nc3ccc(NC(=O)Cc4ccccc4)cc13)CCCC2 | 4.09%
23 | CN(c1ccccc1)c1ccnc(NC(=N)Nc2ccc(Cl)cc2)n1 | 5.16%
24 | Cc1nc(C)c(-c2ccc(Oc3ccc(OC(F)(F)F)cc3)cc2)c(OC(=O)c2ccccc2)c1Cl | 2.27%
25 | CCN(CC)CCCC(C)Nc1c(-c2ccc(C)cc2)cnc2ccccc12 (stereo unspecified) | 9.89%
26 | Nc1ccnc2ccc(OCCCCCCc3ccccc3)cc12 | -1.77%

Each molecule was assayed against Hexose transporter 1 (Plasmodium falciparum) (UniProt O97467) (assay: ST_JUDE_LEISH: Cytotoxicity at 2uM final concentration against transgenic Leishmania Mexicana promastigotes LmPfHT that are glucose transport deficient and complemented with the Plasmodium falciparum hexose transporter. Activity is measured by DNA content using SYBR green in vitro).
Assay type: functional

Row | SMILES | inhibition
27 | CCN(CC)CCN(Cc1ccc(-c2ccc(C(F)(F)F)cc2)cc1)C(=O)Cn1c(SCc2ccc(F)c(F)c2F)nc(=O)c2c1CCC2 | 4.02%
28 | CC(C)(C)OC(=O)Cn1cnc2cc(NC(=O)c3cc([N+](=O)[O-])cc([N+](=O)[O-])c3)ccc21 | 4.11%
29 | COc1ccc(CCNCCCCCCNCCc2ccc(-c3ccccc3)cc2)cc1OC | 94.9%
30 | CCN(CC)CCN(Cc1ccc(-c2ccc(C(F)(F)F)cc2)cc1)C(=O)Cn1c(CCc2cccc(F)c2F)nc(=O)c2ccc(C)cc21 | 1.15%
31 | COc1cc(/C=C/C(=O)NC2CCC(N3CCC(c4ccccc4C)CC3)CC2)cc(OC)c1 (stereo unspecified) | -0.16%
32 | Cc1cccc2nc(-c3ccc(-c4cccc(NC(=O)Nc5ccccc5)c4)cc3)[nH]c12 | 9.91%
33 | Cc1cccc(CNc2nc(C)cc(N[C@@H](Cc3ccccc3)C(=O)NCCc3ccccc3)n2)c1 | 3.72%
34 | Cc1cc(OCCCN2CCC(NS(=O)(=O)c3cccc(Br)c3)C2)c2ccccc2n1 (stereo unspecified) | 1.51%
35 | CCOC(=O)c1ccc2[nH]c(-c3ccc(C(=O)NCc4ccc(C(C)(C)C)cc4)cc3)nc2c1 | 2.27%
36 | NC(=O)c1cccc(CN2Cc3ccccc3OC3(CCN(Cc4c[nH]c5cnccc45)CC3)C2)c1 | 1.28%
37 | Cc1cc(=NN=Cc2ccc(Cl)cc2)c2cccc(C)c2[nH]1 | 9.15%
38 | O=C(NC1CCN(Cc2ccccc2)CC1)c1csc2nc(-c3ccc(Cl)cc3)cn12 | 2.67%
39 | COCc1nc(-c2ccccc2)nc(N2CCN(C(=O)NC(C)C)CC2)c1Cc1ccccc1F | 6.85%
40 | CCCN1CCN(CCCNC(=O)c2cc3c(-c4ccc(Cl)cc4)nn(C)c3s2)CC1 | 17.4%
41 | CCCCCCCCNCc1c(O)ccc2ccccc12 | 3.25%
42 | CCCCCCCc1c(C)nc2cccc(OC)c2c1O | 59.4%
43 | N#CCCN1CCN(Cc2cccc(-c3ccc(-c4nc5cc(C(F)(F)F)ccc5[nH]4)cc3)c2)CC1 | 2.73%
44 | O=C(Nc1ccc2c(c1)CCC2)c1ccc(N2CCN(c3ccncc3)CC2)cc1 | 29.6%
45 | CNc1nc(N/N=C/c2cc([N+](=O)[O-])c(Cl)cc2Cl)nc(Nc2cccc(C(F)(F)F)c2)n1 | 2.41%
46 | O=[N+]([O-])c1ccc(Nc2nc(NCc3ccccc3)nc(N/N=C/c3ccccc3[N+](=O)[O-])n2)cc1 | -0.41%

Row | SMILES | inhibition
47 | Cc1cccc2nc(-c3ccc(-c4cccc(NC(=O)C(C)CN(C)C)c4)cc3)[nH]c12 (stereo unspecified) | 7.83%
48 | Cc1ccc2nc3sc(C(=O)NCCCN4CCC(N5CCCCC5)CC4)cc3cc2c1 | 3.13%
49 | O=C(NCCN1CCCC1)c1cccc(Nc2nccc(Nc3ccc(Oc4ccccc4)cc3)n2)c1 | 3.85%
50 | Cc1cccc2nc(-c3cccc(-c4cccc(NC(=O)Nc5cccc(C#N)c5)c4)c3)[nH]c12 | 10.1%
51 | CNC(=O)c1ccccc1Nc1nc(Nc2ccc(N3CCN(C)CC3)nc2)ncc1C | 11.3%
52 | Cc1[nH]c(C)c(-c2ccc(OCCCc3ccccn3)cc2)c(=O)c1Br | 6.12%
53 | Cc1cnc(C(=O)Nc2cccc(-c3cccc(-c4nc5cc(F)ccc5[nH]4)c3)c2)cn1 | 5.55%
54 | Cc1[nH]c(C)c(-c2ccc(-c3cccc(OC(F)(F)F)c3)nc2)c(=O)c1Cl | 0.86%
55 | COc1ccc(NC(=O)NC2CCN(c3ccnc4cc(Cl)ccc34)C2)cc1 (stereo unspecified) | 2.85%
56 | C=CCOC(=O)N1CCC(CNCc2cccc(-c3cccc(-c4nc5cc(F)ccc5[nH]4)c3)c2)C1 (stereo unspecified) | 0.9%
57 | O=C(Nc1ccc2c(c1)CCN(C1CCC1)CC2)c1cn(-c2ccccc2)nc1-c1ccccc1 | 3.65%
58 | Cc1ccc(Nc2ccnc3ccc(C(F)(F)F)cc23)cc1O | 3.33%
59 | Clc1ccc(Nc2nc(NCc3ccccc3)nc(N/N=C/c3ccccn3)n2)cc1 | 83.5%
60 | CCC(C)CN1CCN(c2ccc(NC(=O)c3cccs3)cc2)C(C)C1 (stereo unspecified) | 9.28%
61 | C=C(C)COc1ccc(-c2n[nH]c(C(F)(F)F)c2-c2ccccc2OC)c(O)c1 | 6.88%
62 | Nc1c2c(nc3ccc(NC(=O)Cc4ccccc4)cc13)CCCC2 | 5.7%
63 | CN(c1ccccc1)c1ccnc(NC(=N)Nc2ccc(Cl)cc2)n1 | 5.4%
64 | Cc1nc(C)c(-c2ccc(Oc3ccc(OC(F)(F)F)cc3)cc2)c(OC(=O)c2ccccc2)c1Cl | 3.78%
65 | CCN(CC)CCCC(C)Nc1c(-c2ccc(C)cc2)cnc2ccccc12 (stereo unspecified) | 7.44%
66 | Nc1ccnc2ccc(OCCCCCCc3ccccc3)cc12 | -1.93%
